Laboratory results reported in PubChem BioAssay (NCI).
This is part of a sample that, as a whole, favours compounds with a hit. Of some 79,000 tested, about 15% had one in any assay. The source made the active and inactive calls. Cut-off read from the data, not from the text of the source: active = growth inhibition above about 70%; inactive = the rest.

Assays:
[1] = NCI Yeast Anticancer Drug Screen. Data for the wt2 strain (AID 169);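 note: 0% = growth of vehicle-treated yeast cultures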; settings: S. cerevisiae wt2 strain growth inhibition, active compounds read high
Procedure, shortened: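 Against vehicle-treated controls, the growth of yeast exposed to each compound was compared, and the inhibition was recorded.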

[2] = NCI Yeast Anticancer Drug Screen. Data for the mlh1 strain (AID 171);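 note: 0% = growth of vehicle-treated control cultures of the same strain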; settings: S. cerevisiae mlh1 strain growth inhibition, active compounds read high
Procedure, shortened: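 Measured: yeast growth. Reference: vehicle-treated controls. Organism: strain with a defined alteration affecting DNA damage repair or cell cycle control, treated with compound.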

[3] = NCI Yeast Anticancer Drug Screen. Data for the sgs1 strain (AID 173);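 note: 0% = growth of vehicle-only control cultures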; settings: S. cerevisiae sgs1 mutant, active compounds read high
Procedure, shortened: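 Each compound was added to cultures of the altered yeast strain. Growth was recorded, and inhibition was derived by comparison with vehicle controls.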

[4] = NCI Yeast Anticancer Drug Screen. Data for the mlh1 rad18 strain (AID 175); settings: S. cerevisiae mlh1 rad18 strain growth inhibition, active compounds read high
Procedure, shortened: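 Genetically defined yeast (DNA repair-deficient) exposed to compounds; growth inhibition determined relative to vehicle.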

[5] = NCI Yeast Anticancer Drug Screen. Data for the rad18 strain (AID 177); settings: S. cerevisiae rad18 mutant growth inhibition, active compounds read high
Procedure, shortened: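 Vehicle-treated cultures served as the baseline for scoring compound-induced growth inhibition in DNA-repair-mutant yeast.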

[6] = NCI Yeast Anticancer Drug Screen. Data for the rad52 strain (AID 147);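 note: 0% = growth of vehicle-treated control cultures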; settings: S. cerevisiae rad52 mutant growth inhibition, active compounds read high
Procedure, shortened: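 The repair-mutant yeast strain was incubated with compounds, then growth was read and inhibition derived relative to vehicle.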

[7] = NCI Yeast Anticancer Drug Screen. Data for the wt1 strain (AID 149);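 note: 0% = growth of vehicle-treated wt1 cultures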; settings: S. cerevisiae wt1 strain (SPY 50644) growth inhibition, active compounds read high
Procedure, shortened: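 Vehicle-normalised growth inhibition; strain wt1; compound exposure.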

[8] = NCI Yeast Anticancer Drug Screen. Data for the rad50EPP+ strain (AID 151);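 note: 0% = growth of vehicle-treated control cultures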; settings: S. cerevisiae rad50 mutant strain, active compounds read high
Procedure, shortened: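 Vehicle-normalised growth inhibition; rad50EPP+ yeast strain, altered in DNA damage repair, compound-treated.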

[9] = NCI Yeast Anticancer Drug Screen. Data for the mgt1 strain (AID 153); settings: S. cerevisiae mgt1 mutant growth inhibition, active compounds read high
Procedure, shortened: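 Vehicle-normalized growth inhibition is determined in mgt1 yeast, a strain selected for a defined alteration in DNA repair or cell cycle control.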

[10] = NCI Yeast Anticancer Drug Screen. Data for the rad50 strain (AID 155);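 note: 0% = growth of vehicle-only cultures of the same strain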; settings: S. cerevisiae rad50 strain growth inhibition, active compounds read high
Procedure, shortened: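 A DNA repair-deficient yeast mutant serves as the test organism; compound-induced growth inhibition is calculated against vehicle-treated cells.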

[11] = NCI Yeast Anticancer Drug Screen. Data for the mec2-1 strain (AID 157); settings: S. cerevisiae mec2-1 strain, active compounds read high
Procedure, shortened: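 Mutant yeast (mec2-1) grown with compound; growth inhibition relative to vehicle control reported.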

[12] = NCI Yeast Anticancer Drug Screen. Data for the rad14 strain (AID 159);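 note: 0% = growth of vehicle-treated control cultures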; settings: S. cerevisiae rad14 strain growth inhibition, active compounds read high
Procedure, shortened: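 Vehicle-treated cultures served as the baseline for growth inhibition of a DNA repair-mutant yeast strain exposed to each compound.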

[13] = NCI Yeast Anticancer Drug Screen. Data for the sgs1 mgt1 strain (AID 161);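 note: 0% = growth of cultures given vehicle only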; settings: S. cerevisiae sgs1 mgt1 strain, active compounds read high
Procedure, shortened: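 Percent growth inhibition was derived by comparing compound-exposed mutant yeast with vehicle-exposed cultures. The strain carries alterations in DNA damage repair.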

[14] = NCI Yeast Anticancer Drug Screen. Data for the CLN2oe strain (AID 163);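 note: 0% = growth of vehicle-only control cultures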; settings: S. cerevisiae CLN2oe strain, active compounds read high
Procedure, shortened: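 Compounds are applied to yeast harbouring a defined cell-cycle control change; reduced growth compared with vehicle-treated controls gives the value.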

[15] = NCI Yeast Anticancer Drug Screen. Data for the cln2 rad14 strain (AID 165);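 note: 0% = growth equal to vehicle treated cultures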; settings: S. cerevisiae cln2 rad14 strain, active compounds read high
Procedure, shortened: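 Readout is yeast growth inhibition versus vehicle-treated controls, using a strain with cln2 and rad14 alterations exposed to compound.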

[16] = NCI Yeast Anticancer Drug Screen. Data for the bub3 strain (AID 167); settings: S. cerevisiae bub3 mutant strain, active compounds read high
Procedure, shortened: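 Inhibition values come from growth of compound-treated mutant yeast normalised to vehicle-treated controls.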

[17] = at 5.0 µM (retest, dose inferred, filed as 0.5)
[18] = at 50.0 µM (retest, dose inferred, filed as 5.0)

Measured: growth inhibition

O=C1c2ccccc2C(=O)c2cc(CBr)ccc21
active: [2]; at 100.0 µM 85% | [3]; at 33.0 µM 74% | [3]; at 100.0 µM 94% | [4]; [18] 92% | [4]; at 50.0 µM 96% | [5]; at 33.0 µM 78% | [5]; at 100.0 µM 93%
inactive: [1]; at 1.2 µM 9% | [1]; at 3.7 µM 3% | [1]; at 11.0 µM 13% | [1]; at 33.0 µM 18% | [1]; at 100.0 µM 69% | [2]; at 1.2 µM 2% | [2]; at 3.7 µM 9% | [2]; at 11.0 µM 17% | [2]; at 33.0 µM 40% | [3]; at 1.2 µM -2% | [3]; at 3.7 µM -14% | [3]; at 11.0 µM 23% | [4]; [17] 63% | [5]; at 1.2 µM 2% | [5]; at 3.7 µM 10% | [5]; at 11.0 µM 23%

CC(Br)C(=O)c1ccc2cc(Br)c3ccccc3c2c1 (centres undefined)
inactive: [6]; at 1.2 µM -2% | [6]; at 3.7 µM -2% | [6]; at 11.0 µM -2% | [6]; at 33.0 µM 4% | [6]; at 100.0 µM 2% | [7]; at 1.2 µM 0% | [7]; at 3.7 µM 0% | [7]; at 11.0 µM 1% | [7]; at 33.0 µM -5% | [7]; at 100.0 µM -3% | [8]; at 1.2 µM 2% | [8]; at 3.7 µM 14% | [8]; at 11.0 µM 24% | [8]; at 33.0 µM 35% | [8]; at 100.0 µM 39% | [9]; at 1.2 µM -1% | [9]; at 3.7 µM -1% | [9]; at 11.0 µM -1% | [9]; at 33.0 µM 2% | [9]; at 100.0 µM 5% | [10]; at 1.2 µM 1% | [10]; at 3.7 µM -2% | [10]; [17] -3% | [10]; at 11.0 µM 10% | [10]; at 33.0 µM 0% | [10]; [18] 41% | [10]; at 50.0 µM 63.7% | [10]; at 100.0 µM 0% | [11]; at 1.2 µM 2% | [11]; at 3.7 µM 4% | [11]; [17] -5% | [11]; at 11.0 µM 6% | [11]; at 33.0 µM 6% | [11]; [18] 12% | [11]; at 50.0 µM 27.4% | [11]; at 100.0 µM 16% | [12]; at 1.2 µM 0% | [12]; at 3.7 µM -1% | [12]; at 11.0 µM 0% | [12]; at 33.0 µM -5% | [12]; at 100.0 µM 17% | [13]; [17] 2% | [14]; at 1.2 µM -4% | [14]; at 3.7 µM -2% | [14]; at 11.0 µM -7% | [14]; at 33.0 µM -4% | [14]; at 100.0 µM -1% | [15]; [17] -24% | [15]; [18] -32% | [15]; at 50.0 µM 26.5% | [16]; at 1.2 µM -7% | [16]; at 3.7 µM -1% | [16]; [17] -10% | [16]; at 11.0 µM 3% | [16]; at 33.0 µM 2% | [16]; [18] 23% | [16]; at 50.0 µM 58% | [16]; at 100.0 µM -3% | [1]; at 1.2 µM -3% | [1]; at 3.7 µM -1% | [1]; at 11.0 µM -1% | [1]; at 33.0 µM 3% | [1]; at 100.0 µM 4% | [2]; at 1.2 µM 4% | [2]; at 3.7 µM 4% | [2]; at 11.0 µM 6% | [2]; at 33.0 µM -11% | [2]; at 100.0 µM 17% | [3]; at 1.2 µM 3% | [3]; at 3.7 µM 8% | [3]; at 11.0 µM 14% | [3]; at 33.0 µM 17% | [3]; at 100.0 µM 17% | [4]; [17] 9% | [4]; [18] 38% | [4]; at 50.0 µM 68.3% | [5]; at 1.2 µM 5% | [5]; at 3.7 µM 5% | [5]; at 11.0 µM 17% | [5]; at 33.0 µM 18% | [5]; at 100.0 µM 22%
active: [13]; [18] 76% | [13]; at 50.0 µM 74.5%

O=C(O)CNc1ccc(Cl)c(Cl)c1
inactive: [6]; at 1.2 µM -2% | [6]; at 3.7 µM 0% | [6]; at 11.0 µM 14% | [7]; at 1.2 µM -3% | [7]; at 3.7 µM -6% | [7]; at 11.0 µM -6% | [7]; at 33.0 µM 25% | [8]; at 1.2 µM -2% | [8]; at 3.7 µM 1% | [8]; at 11.0 µM 6% | [8]; at 33.0 µM 22% | [8]; at 100.0 µM 43% | [9]; at 1.2 µM -2% | [9]; at 3.7 µM -4% | [9]; at 11.0 µM -6% | [9]; at 33.0 µM 32% | [10]; at 1.2 µM -2% | [10]; at 3.7 µM 6% | [10]; [17] -7% | [10]; at 11.0 µM 13% | [10]; [18] 18% | [11]; at 1.2 µM -10% | [11]; at 3.7 µM -1% | [11]; [17] -7% | [11]; at 11.0 µM -8% | [11]; at 33.0 µM 38% | [11]; [18] 30% | [11]; at 50.0 µM 57.2% | [12]; at 1.2 µM -6% | [12]; at 3.7 µM -7% | [12]; at 11.0 µM -7% | [12]; at 33.0 µM 48% | [13]; [17] -6% | [13]; [18] 22% | [13]; at 50.0 µM 38.4% | [14]; at 1.2 µM -4% | [14]; at 3.7 µM -1% | [14]; at 11.0 µM 0% | [14]; at 33.0 µM 58% | [15]; [17] 10% | [15]; [18] 1% | [16]; at 1.2 µM -9% | [16]; at 3.7 µM -12% | [16]; [17] -8% | [16]; at 11.0 µM 5% | [16]; at 33.0 µM 67% | [16]; [18] 17% | [1]; at 1.2 µM -5% | [1]; at 3.7 µM -5% | [1]; at 11.0 µM -6% | [2]; at 1.2 µM -2% | [2]; at 3.7 µM 1% | [2]; at 11.0 µM 2% | [3]; at 1.2 µM -3% | [3]; at 3.7 µM -5% | [3]; at 11.0 µM 4% | [4]; [17] -16% | [5]; at 1.2 µM -2% | [5]; at 3.7 µM -4% | [5]; at 11.0 µM 2%
active: [6]; at 33.0 µM 77% | [6]; at 100.0 µM 98% | [7]; at 100.0 µM 98% | [9]; at 100.0 µM 99% | [10]; at 33.0 µM 75% | [10]; at 50.0 µM 78.2% | [10]; at 100.0 µM 98% | [11]; at 100.0 µM 99% | [12]; at 100.0 µM 98% | [14]; at 100.0 µM 98% | [15]; at 50.0 µM 84.2% | [16]; at 50.0 µM 87.3% | [16]; at 100.0 µM 98% | [1]; at 33.0 µM 78% | [1]; at 100.0 µM 99% | [2]; at 33.0 µM 71% | [2]; at 100.0 µM 99% | [3]; at 33.0 µM 74% | [3]; at 100.0 µM 98% | [4]; [18] 76% | [4]; at 50.0 µM 89.2% | [5]; at 33.0 µM 76% | [5]; at 100.0 µM 98%
